The list is not random: actives were taken first. Their share in the collection is about 4.7%.
eIF4H FP inh: inhibitors of RNA binding by human eIF4H. Q15056. eIF4H fluorescence polarization binding assay. inhibition, % at 35 µM. 0.94% of 290,000 active. AID 2012;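 note: calls also rest on retests at 20 µM and on dose response follow-up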
Efflux pump inh: blocks antifungal efflux pumps in multiplex yeast assay. S. cerevisiae Candida pump triplex, Nile Red efflux. inhibition, % at 10 µM. 0.44% of 330,000 active. AID 485275;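 active = plate passing quality check with inhibition over a set limit, or well fluorescence over plate mean plus 4 SD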;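 note: Nile Red retained in pooled yeast measured as flow cytometry median fluorescence; 0% = buffer negative control and 100% = Enniatin B positive control; higher means more Nile Red kept so more efflux inhibition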
ALR H2O2 inh: human ALR oxidase inhibition via reduced H2O2 | P55789 | purified ALR, DTT oxidation, H2O2 HRP-luminol luminescence | inhibition, % (test concentration not listed) | 3.8% of 290,000 active | AID 485317;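 active = mean replicate inhibition above about 79%, with every replicate also reaching it, limit read from the data; inconclusive = only one of the two criteria met; inactive = mean below limit and not every replicate reaching it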
Target sequence (P55789 whole entry, looked up): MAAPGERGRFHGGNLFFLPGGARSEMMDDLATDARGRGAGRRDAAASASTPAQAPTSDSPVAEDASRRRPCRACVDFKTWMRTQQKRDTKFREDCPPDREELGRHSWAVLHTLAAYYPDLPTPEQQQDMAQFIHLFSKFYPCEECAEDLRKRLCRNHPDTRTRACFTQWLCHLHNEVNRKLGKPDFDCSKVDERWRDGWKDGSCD
PABP FP inh: blocks human PABP binding to poly(A) RNA. inhibition, % at 35 µM. fluorescence polarization. 1% of 290,000 active. AID 2014;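 note: calls also rest on retests at 20 µM and on dose response follow-up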
MLLE-PAM2 inh: blocks PAM2 peptide binding to the PABP1 MLLE domain; P11940; 0.36% of 360,000 active; inhibition, % at 20 µM; GST-MLLE / FITC-PAM2 fluorescence polarization; in the data active = inhibition above about 35%, passing the limit was not always enough;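 note: plate controls were DMSO wells with GST-MLLE for no effect and wells lacking GST-MLLE protein for full effect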
SUMO HTRF inh: SUMOylation inhibition; P63279; HTRF SUMOylation assay, SAE1/SAE2 + UBC9, in vitro; inhibition, % at 35 µM; 0.36% of 290,000 active; AID 2006; in the data active = inhibition above about 50%, passing the limit was not always enough; inconclusive = no clear call, values can overlap the other calls
Target sequence (P63279 whole entry, looked up): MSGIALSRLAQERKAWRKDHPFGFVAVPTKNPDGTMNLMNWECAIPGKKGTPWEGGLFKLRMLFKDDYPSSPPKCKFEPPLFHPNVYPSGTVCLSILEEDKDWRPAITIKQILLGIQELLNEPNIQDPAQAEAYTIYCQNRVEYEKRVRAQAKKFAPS
Yeast cmpd fluor: counter-screen for efflux pump inhibitors: compound fluorescence. 4% of 1,700 active. fluorescence ratio to DMSO, % at 10 µM. AID 588517. S. cerevisiae AD/pABC3, flow cytometry. shares compounds with Efflux pump inh;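 active = fluorescence ratio to DMSO above its plate's cutoff, the plate mean ratio plus 5 SD, cut at about 210% in these data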;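 note: unstained yeast with no Nile Red so the signal is compound autofluorescence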
Mdr1 pump inh: Candida Mdr1 efflux pump inhibition | shares compounds with Efflux pump inh | inhibition, % at 10 µM | 1% of 1,700 active | S. cerevisiae AD/CaMDR1, Nile Red efflux, flow cytometry | AID 588518; in the data active = inhibition above about 26%;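 note: 0% = DMSO vehicle and 100% = reference inhibitor; higher means more Nile Red retained so more efflux inhibition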
Cdr2 pump inh: blocks the Candida albicans Cdr2 efflux pump in yeast; shares compounds with Efflux pump inh; S. cerevisiae AD/CaCDR2, Nile Red retention, flow cytometry; Nile Red retention ratio vs DMSO, % at 10 µM; 4% of 1,700 active; in the data active = Nile Red retention ratio vs DMSO above about 190%;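 note: higher ratio means more blocking of Cdr2 efflux of the dye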
CaCdr1 efflux inh: Candida Cdr1 efflux pump inhibition | shares compounds with Efflux pump inh | S. cerevisiae AD/CaCDR1, Nile Red efflux, flow cytometry | inhibition, % at 10 µM | 1% of 1,700 active;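 active = inhibition above the screen-wide mean plus twice its standard deviation, cut at about 32% in these data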
Active calls of the source: *; ? = inconclusive; . = no result given. Unless noted, the rule behind the calls is not given here.

SMILES	eIF4H FP inh	Efflux pump inh	ALR H2O2 inh	PABP FP inh	MLLE-PAM2 inh	SUMO HTRF inh	Yeast cmpd fluor	Mdr1 pump inh	Cdr2 pump inh	CaCdr1 efflux inh
Cc1cc(=O)[nH]c(SCC(=O)Nc2ccc(C)c(S(=O)(=O)N3CCCCC3)c2)n1	4.3	0.1	70.9	15.9	8.8	19.8	.	.	.	.
COc1ccccc1NC(=O)c1c(N=Cc2c(O)ccc3ccccc23)cnn1C	-10.2	0.4*	-24.4	-2.6	-9.8	11.4	110.0	0.8	102.9	0.1
Cc1ccc2sc(N(CCCN(C)C)C(=O)c3ccc(Br)s3)nc2c1C	-8.1	0.9*	-26.2	-7.5	2.9	-4.9	104.5	-0.1	280.2*	0.0
OC(c1ccc(F)c(F)c1)c1nc(-c2ccc(F)c(Cl)c2)cs1 (stereo not given)	.	.	.	.	-1.6	.	.	.	.	.
Cc1ccc(/C=N/n2c(-c3cccc(Cl)c3)n[nH]c2=S)o1	5.3	-0.1	37.8	4.1	-12.7	1.3	.	.	.	.
O=C1C=C(c2cccc(CO)c2)C[C@@H](c2ccc(Cl)cc2)C1	.	-0.1	-2.3	.	0.8	.	.	.	.	.
COc1ccc2nccc(/C=C/c3ccnc4ccc(OC)cc34)c2c1	-6.3	0.7*	-10.4	-1.5	-6.5	24.0	99.7	0.0	171.6	0.3
CCN(c1ccc(OC)cc1)S(=O)(=O)c1ccc2c(c1)CCN2C(=O)CCC(=O)O	-0.7	0.1	-2.2	-3.0	-5.8	-0.9	.	.	.	.
Cc1ccc(OCc2cc(C(=O)NCC(C)(C)N3CCOCC3)no2)cc1C	14.6	1.5	-10.1	-1.1	-6.8	-13.6	98.2	-0.1	97.7	0.8
O=C(CSc1nnc(-c2ccccc2)o1)N1CCN(c2ccccc2)CC1	0.9	0.8*	-1.5	14.7	-37.3	10.9	107.2	0.1	100.7	-0.1
COc1ccc(C(=O)NCc2cccnc2)cc1OC	-5.2	-0.1	-5.7	7.6	-0.2	14.4	.	.	.	.
Cc1[nH]c2ccccc2c1C(=O)C(C)OC(=O)c1ccc([N+](=O)[O-])o1 (stereo not given)	5.3	0.4*	-17.6	12.5	1.6	11.4	87.6	-0.3	104.2	0.2
O=c1cc(CN2CCOCC2)c2cc(Cl)ccc2o1	-7.4	-0.1	-3.9	1.3	-5.1	-3.1	.	.	.	.
CCC(=O)N(C)C[C@H]1Oc2ncc(C#Cc3ccncc3)cc2C(=O)N([C@@H](C)CO)C[C@@H]1C	.	.	.	.	-14.3	.	.	.	.	.
Cc1ccc(-c2cn(-c3ccccc3F)c(=S)[nH]2)cc1	1.5	-0.2	72.3	-2.2	18.8	3.5	.	.	.	.
O=C(O)CCCN1C(=O)/C(=C\c2ccc(-c3nc4ccccc4s3)o2)SC1=S	96.1*	1.1*	93.9*	84.6*	-98.6	39.7	105.6	0.0	179.8	0.0
COc1ccc(-c2cnc(SCC(=O)Nc3nc(C(C)(C)C)cs3)n2Cc2ccco2)cc1	9.4	0.4*	20.7	-3.5	-70.1	7.8	115.5	0.0	129.1	0.1
Cc1cccc(C(C)C)c1NC(=O)Cc1ccc(S(=O)(=O)N2CCOCC2)s1	.	0.5*	-2.1	.	-4.3	.	285.2*	0.9	112.3	0.3
Nc1c(-c2ccccc2)cnc2ncnn12	-11.2	1.7*	2.1	3.9	18.1	32.0	97.0	-0.3	90.9	-0.2
CC[C@]12c3[nH]c4ccc(Cl)cc4c3CCN1C(=O)[C@@H](CC(=O)NCc1ccc(OC)c(OC)c1)C[C@@H]2C(=O)N1CCN(C(=O)c2ccco2)CC1	.	0.1	.	.	-2.5	.	.	.	.	.
COc1ccc(CCC(=O)Nc2cc(S(=O)(=O)N3CCCCC3)ccc2N(C)C)cc1	.	1.1*	-5.8	.	13.3	.	102.5	-0.1	93.2	-0.1
CCCc1ccccc1OCCNC(=O)c1cc(=O)n(C)c(=O)n1C	-2.7	-0.1	.	12.2	14.4	9.1	.	.	.	.
CCOc1cc(N2CCOCC2)c(OCC)cc1NC(=O)c1cc(S(=O)(=O)N2CCOCC2)ccc1Cl	.	.	.	.	-13.6	.	.	.	.	.
O=C(CCc1cccc(Cl)c1)N1CCCC(Nc2ccccc2)C1 (stereo not given)	-8.0	-0.7	46.8	-3.4	4.3	-11.2	.	.	.	.
Cn1c(N)c(C(=O)COC(=O)c2ccccn2)c(=O)n(C)c1=O	6.5	1.7*	-8.9	-4.5	-12.3	9.7	99.0	-0.3	96.3	-0.1
SMILES	eIF4H FP inh	Efflux pump inh	ALR H2O2 inh	PABP FP inh	MLLE-PAM2 inh	SUMO HTRF inh	Yeast cmpd fluor	Mdr1 pump inh	Cdr2 pump inh	CaCdr1 efflux inh
COCCCn1c(Cc2csc(Nc3ccccc3)n2)nnc1SCC(N)=O	-1.0	-0.1	55.9	5.2	-34.5	7.3	.	.	.	.
CC(Oc1ccc(S(=O)(=O)N2CCCC2)cc1[N+](=O)[O-])C(=O)N(C)c1ccccc1 (stereo not given)	.	-0.1	-5.0	.	6.6	.	.	.	.	.
O=C(C1CCC1)N1CCc2cc(S(=O)(=O)NCc3ccccn3)ccc21	-5.2	0.7*	.	-1.0	-4.9	-0.3	109.0	-0.2	101.7	0.0
Fc1ccccc1/C=N/n1c(C2CCCCC2)n[nH]c1=S	-8.3	0.0	.	0.5	-71.8	-4.9	.	.	.	.
CC[N+](C)(C)CC/C=C1/c2ccccc2Sc2ccc(Cl)cc21	-2.6	0.1	-16.5	-1.6	-0.5	6.1	100.0	-0.2	102.2	0.0
COc1ccc(CCC(=O)NNC(=O)Cn2nc(C)cc2C)cc1	-6.6	5.5*	-3.7	3.9	-7.4	-5.2	110.0	0.2	98.5	0.0
O=C(O)CC(C(=O)O)N1C(=O)/C(=C/c2ccc(-c3nc4ccccc4s3)o2)SC1=S (stereo not given)	126.6*	-0.1	49.0	118.4	10.6	3.3	101.2	-0.2	107.2	0.0
O=C(OCc1ccccc1)c1ccc(Br)o1	-1.2	1.1*	0.5	7.4	-7.0	1.0	100.2	0.1	116.2	-0.2
CCCCc1nc(C(N)=O)c2[nH]c(=O)n(-c3ccc(OC)c(OC)c3)c2n1	1.1	-0.1	-17.6	6.3	-16.3	22.9	.	.	.	.
CCOCCCNC(=O)c1ccc(Cn2c(=S)[nH]c3c([nH]c4ccc(OC)cc43)c2=O)cc1	3.5	0.0	8.2	-3.4	-49.3	17.8	.	.	.	.
CCCc1[nH]n(-c2ccc([N+](=O)[O-])cc2)c(=O)c1C=NCCc1ccc(OC)c(OC)c1	3.2	0.8*	-0.7	7.1	-9.9	-12.2	111.1	0.1	103.9	0.0
Cc1nn(-c2ccccc2)c(C)c1NC(=O)COc1cc(F)ccc1[N+](=O)[O-]	.	0.2	0.1	.	-1.7	.	.	.	.	.

Screens from PubChem BioAssay.
